The whole screen tested about 190,000 compounds, of which about 4,000 (2.1%) were called active. Rule as the data show it: active = inhibition above about 58%; inactive = the rest, inconclusive results apart; tested in S. cerevisiae. The full list was thinned out, with actives kept by preference.

A short description of the assay: growth inhibition of WT strain, primary screen, mitochondrial fusion inhibitor project, WT and mutant strains, chemical genetic (AID 1362). Particulars: mitochondrial fusion phenotypic screen, at 10 µM.
The mark [1] stands for this setting: WT strain, growth inhibition, stronger effect = higher value.

Consider `COC(=O)C1C(=O)NCC1c1ccc(C)cc1` (stereo not given), for which the inhibition (as a rule, the drop in the measured response relative to a control, in per cent) by setting is: under setting [1], 19.4% (inactive); (mutant strain inhibition) 13.7%.
Taken in the same sequence, the figures for `COc1ccc(CCc2nnc(CCC(=O)NCc3cnn(-c4ccccc4C)c3)o2)cc1` were 12.2% (inactive) and 7.75%.
Taken in the same sequence, the figures for `COc1cc(C)c(S(=O)(=O)N2CCOCC2)c(C)c1C` were -12.4% (inactive) and -18.1%.
Taken in the same sequence, the figures for `Cc1ccc(/C=N/NC(=O)COc2ccccc2-c2ccccc2)cc1` were 93.7% (active) and 20.8%.
Consider `FC(F)(F)COc1nc(N2CCCCC2)nc(N2CCNCC2)n1`, for which the inhibition reads like this: under setting [1], 3.34% (inactive); (mutant strain inhibition) 2.8%.
On to `CCOc1ccccc1NC(=O)Nc1cc(OC)ccc1OC`, for which the inhibition runs as follows: under setting [1], -4.32% (inactive); (mutant strain inhibition) 11.2%.
On to `c1n[nH]c(NCc2ccc3c(c2)OCO3)n1`, for which the inhibition was 76.9% (active) under setting [1] and 23% (mutant strain inhibition).
Taken in the same sequence, the figures for `CCC(=O)NC(=S)Nc1ccc(NC(=O)c2ccco2)c(Cl)c1` were 8.3% (inactive) and -0.75%.
As for `Cc1ccc(NC(=S)N(CCN2CCCCC2)Cc2ccco2)cc1C`, the inhibition was 8.12% (inactive) under setting [1] and 24.1% (mutant strain inhibition).
For `O=C(/C=C/c1ccc(Cl)cc1)N1CCN(c2ccccc2[N+](=O)[O-])CC1`, the inhibition by setting is: under setting [1], 65.4% (active); (mutant strain inhibition) 39.2%.
For `COCCNc1nc(-n2nc(C)cc2C)nc2sc3c(c12)CCCC3`, in that order: 18.8% (inactive) and 0%.
On to `Cc1ccc(NC(=O)CN(C)Cc2ccc(F)cc2)c([N+](=O)[O-])c1`, for which the inhibition was 22% (inactive) under setting [1] and 0.15% (mutant strain inhibition).
For `CCOC(=O)C1CCCN(C(=O)c2cccc(S(=O)(=O)N3CCOCC3)c2)C1` (stereo not given), in that order: -0.28% (inactive) and -18.7%.
Turning to `CCc1ccc2c(c1)C(c1ccc([N+](=O)[O-])cc1)=NNC(c1ccccc1)=N2`, the inhibition under setting [1] is -6.57% (inactive) and the inhibition (mutant strain inhibition) was 12%.
Taken in the same sequence, the figures for `O=C(Nc1ccc2ccccc2c1)/C(=C/c1cccc(Br)c1)NC(=O)c1ccco1` were 17.2% (inactive) and 10.9%.
For `S=C(NCCc1ccccc1)NCC1CCCO1` (stereo not given), in that order: -1.69% (inactive) and 7.51%.
As to `CC1CCN(C(=O)c2ccc(CSc3ccc(Cl)cc3)cc2)CC1`, the inhibition is 75.2% (active) under setting [1] and 26.4% (mutant strain inhibition).
Taken in the same sequence, the figures for `Cc1ccccc1OCC(O)CN1CCN(c2ccccn2)CC1` (stereo not given) were 5.12% (inactive) and 6.35%.
For `NC(=O)COC(=O)c1cc(S(=O)(=O)N2CCN(c3ccccc3)CC2)ccc1Cl`, in that order: -11% (inactive) and 6.11%.
Taken in the same sequence, the figures for `Cc1ccc(Nc2cc(C)nc3c(C)ccc([N+](=O)[O-])c23)cc1` were 64.8% (active) and 56.9%.
On to `COc1ccc(Cl)cc1N(CC(=O)N1CCCCC1)S(C)(=O)=O`, for which the inhibition was 11.8% (inactive) under setting [1] and 0.08% (mutant strain inhibition).
Consider `Cc1cc(Nc2ccccc2)n(C(=O)c2ccc(N)cc2)n1`, for which the inhibition under setting [1] was -10.2% (inactive) and the inhibition (mutant strain inhibition) was determined as 32.9%.
For `CCCc1cc(-c2nc(-c3ccc(C)cc3)cs2)ccn1`, in that order: 77.9% (active) and 50.8%.
For `CCn1nccc1C(=O)Nc1ccc(Cl)c(Cl)c1`, in that order: 27.7% (inactive) and 28.1%.
With `O=C(Nc1ccc2ccccc2c1)Nc1ccc2snnc2c1`, the inhibition is, setting by setting: under setting [1], 88.1% (active); (mutant strain inhibition) 77.8%.
With `COc1cccc(/C=C/C(=O)Nc2ccc3c(c2)OCCO3)c1`, the inhibition by setting is: under setting [1], 19.1% (inactive); (mutant strain inhibition) 5.63%.
For `N#CCSc1nn(-c2ccc(F)cc2)c(=S)s1`, in that order: 4.11% (inactive) and -30.5%.
Taken in the same sequence, the figures for `COc1ccc(S(=O)(=O)N(C)CC(=O)N2CCCC2)cc1Cl` were -0.67% (inactive) and 5.49%.
For `CC(=O)c1cccc(-n2nnnc2SCC(=O)NNC(=O)C2CCCCC2)c1`, in that order: 6.05% (inactive) and 12.8%.
On to `Brc1ccc(CSc2ccc(-c3ccco3)nn2)cc1`, for which the inhibition is 12.2% (inactive) under setting [1] and -1.7% (mutant strain inhibition).
On to `Cc1cccc(C)c1NC(=O)C1(N(C(=O)c2ccccn2)c2ccc(O)cc2)CCCCC1`, for which the inhibition under setting [1] was 0.64% (inactive) and the inhibition (mutant strain inhibition) is -13.5%.
Taken in the same sequence, the figures for `COc1cccc(/C=N/Nc2cc(C)nc(-c3ccccc3O)n2)c1O` were 51.6% (inactive) and 48.3%.
With `Cc1cc(NS(=O)(=O)c2ccc(NC(=O)c3cccc(OC(F)F)c3)cc2)nc(C)n1`, the inhibition is, setting by setting: under setting [1], -7.81% (inactive); (mutant strain inhibition) 6.49%.
For `O=C(Nc1ccnc(-c2ccncc2)n1)c1cccs1`, in that order: -10.3% (inactive) and 11%.
For `O=C(CN(CC1CCCO1)C(=O)CNS(=O)(=O)c1ccc(F)cc1)NCc1ccco1` (stereo not given), in that order: -16.3% (inactive) and -1.9%.
For `COc1ccc(N(C(=O)c2cccnc2)S(=O)(=O)c2ccc3c(c2)n(C)c(=O)n3C)cc1`, in that order: -46.4% (inactive) and -32.1%.
In the case of `CC(C)(C)NC(=O)C(=O)NN=C1CCCCCCC1`, the inhibition is -0.12% (inactive) under setting [1] and 9.74% (mutant strain inhibition).
Taken in the same sequence, the figures for `O=C(Nc1ccccc1)/C(=C/c1ccc([N+](=O)[O-])cc1)NC(=O)c1ccccc1` were -0.76% (inactive) and -8.51%.
On to `CCCc1ccc(OCC(=O)NNC(=S)NC(=O)c2ccco2)cc1`, for which the inhibition is, setting by setting: under setting [1], 87.8% (inactive); (mutant strain inhibition) 88.2%.
Take `C/C(=C\c1ccco1)CN1CCC(N2CCC(C(=O)N3CCOCC3)CC2)CC1`: the inhibition is, setting by setting: under setting [1], -2.61% (inactive); (mutant strain inhibition) 2.35%.
For `CCCCCCCCc1c(O)nc(-n2[nH]c(C)c(CCO)c2=O)[nH]c1=O`, in that order: -1.35% (inactive) and -2.06%.
For `Nc1cc(C(F)(F)F)ccc1N1CCOCC1`, the inhibition reads like this: under setting [1], -6.55% (inactive); (mutant strain inhibition) -2.84%.
Taken in the same sequence, the figures for `O=C(c1cc(Cl)cc(Cl)c1)N1CCC(=O)N(C(COCc2ccccc2)Cc2ccccc2)CC1` (stereo not given) were 71.4% (active) and 11.6%.
Taken in the same sequence, the figures for `Cc1ccc(C(NC(=O)N2CCCC2)C(Cl)(Cl)Cl)cc1F` (stereo not given) were 10.1% (inactive) and 18.2%.
Turning to `O=C(NNS(=O)(=O)c1ccc(F)cc1)c1cnccn1`, the inhibition by setting is: under setting [1], -14.2% (inactive); (mutant strain inhibition) 8.1%.
For `O=C(Nc1nnc(C2COc3ccccc3O2)o1)c1ccc(F)cc1` (stereo not given), in that order: 62.7% (active) and 52.9%.
For `CC(=O)NC(NC(=S)Nc1c(C)n(C)n(-c2ccccc2)c1=O)C(Cl)(Cl)Cl` (stereo not given), in that order: 15.8% (inactive) and 0.58%.
For `CCN(C(=O)CN1CCN(Cc2ccccc2)CC1)c1c(N)n(Cc2ccccc2)c(=O)[nH]c1=O`, in that order: -4.65% (inactive) and 11.9%.
Consider `CC(CC(=O)O)C(=O)c1ccc(Cl)c([N+](=O)[O-])c1` (stereo not given), for which the inhibition is -16.5% (inactive) under setting [1] and -4.59% (mutant strain inhibition).
Taken in the same sequence, the figures for `Cc1n[nH]c(=O)n1-c1ccc(C(C)C)cc1` were -5.29% (inactive) and -2.69%.
Taken in the same sequence, the figures for `COc1cccc(NC(=S)NCc2ccccn2)c1` were -0.62% (inactive) and 6.49%.
Regarding `CC1CC(=S)Nc2ccccc2N1Cc1ccccc1` (stereo not given), the inhibition is 65.9% (active) under setting [1] and 26.3% (mutant strain inhibition).
On to `CC(=O)Nc1cccc(-c2nc3ccccc3s2)c1C`, for which the inhibition under setting [1] is -0.41% (inactive) and the inhibition (mutant strain inhibition) was -5.28%.
On to `CCCS(=O)(=O)N1CCC(CCOc2ccccc2)(C(=O)OCC)CC1`, for which the inhibition reads like this: under setting [1], 5.25% (inactive); (mutant strain inhibition) -7.89%.
Consider `COc1ccc2[nH]c(C)c(CCN(Cc3cccs3)C(=S)Nc3ccccc3OC)c2c1`, for which the inhibition runs as follows: under setting [1], 10.9% (inactive); (mutant strain inhibition) 3.89%.

(Values after PubChem BioAssay AID1362 (SRMLSC, 2008).)
